Results filed as inconclusive are left out. Active and inactive are the calls of the source. The call rests on the fitted dose curve; in most records, active means well fitted curve in the direction sought with a large enough effect; inconclusive means small, poorly fitted or top-dose-only effect, or another doubt; inactive means no such curve, though single readings can be large; an effect the other way counts as inactive or inconclusive.
Key:
[1] = molecular target: Single-stranded DNA cytosine deaminase (Homo sapiens) (UniProt Q9GZX7); experiment: Validation qHTS assay for inhibitors of Activation Induced Cytidine Deaminase (AID): AID signal (AID 1347429)
Chain of Single-stranded DNA cytosine deaminase (Homo sapiens) (Q9GZX7 whole entry, looked up): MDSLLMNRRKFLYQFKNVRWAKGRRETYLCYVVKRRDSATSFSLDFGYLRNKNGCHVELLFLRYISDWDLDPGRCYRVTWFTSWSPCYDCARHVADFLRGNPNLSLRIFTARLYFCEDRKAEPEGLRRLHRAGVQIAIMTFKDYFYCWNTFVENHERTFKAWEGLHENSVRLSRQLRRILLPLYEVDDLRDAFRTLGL
Method in brief: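 FRET deamination assay: 1 uM AID (4/3x stock) with UDG, compound up to 114 uM, then 250 nM DJC20/DJC23 substrate (4x stock) for 4 hr at room temperature. NaOH added, 30 min; fluorescence read 540/590 nm.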

[2] = Primary qHTS for inhibitors of La Crosse Virus (LACV) - induced cell death in SH-SY5Y cells (AID 1508616); further: potency means the concentration at half of the fitted maximal effect
Method in brief: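 SH-SY5Y cells (6000/well) plated 24 h, then given compounds by pin transfer and LACV at 0.01 MOI for 6 days at 37C. Viability measured by ATPLite luminescence, normalized to infected DMSO and uninfected DMSO.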

[3] = molecular target: Calcium and integrin-binding protein 1 (Homo sapiens) (UniProt Q99828); experiment: Validation qHTS for Identification of Calcium Integrin Binding protein 1 (CIB1) Competitor (AID 1508618)
Chain of Calcium and integrin-binding protein 1 (Homo sapiens) (Q99828 whole entry, looked up): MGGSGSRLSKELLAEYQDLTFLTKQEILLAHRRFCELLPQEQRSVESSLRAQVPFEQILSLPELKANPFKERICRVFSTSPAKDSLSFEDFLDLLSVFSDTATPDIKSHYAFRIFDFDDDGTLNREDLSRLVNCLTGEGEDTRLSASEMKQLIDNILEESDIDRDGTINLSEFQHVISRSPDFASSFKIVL
Method in brief: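 CIB1-GST (1 uM final) in 5 mM HEPES pH 7.4, 125 mM NaCl, 5 mM CaCl2, 0.01% Tween20 was preincubated 15 min at room temperature with compound (up to 114 uM), then FITC-alphaIIb peptide (100 nM) added for 15 min; fluorescence polarization read.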

[4] = molecular target: Papain (Carica papaya) (UniProt P00784); experiment: Primary qHTS assay for inhibitors of the protease papain (AID 1645873);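 further: papain turnover of Z-FR-AMC read as the AMC fluorescence gain over 10 min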; further: potency means the concentration at half of the fitted maximal effect
Chain of Papain (Carica papaya) (P00784 whole entry, looked up): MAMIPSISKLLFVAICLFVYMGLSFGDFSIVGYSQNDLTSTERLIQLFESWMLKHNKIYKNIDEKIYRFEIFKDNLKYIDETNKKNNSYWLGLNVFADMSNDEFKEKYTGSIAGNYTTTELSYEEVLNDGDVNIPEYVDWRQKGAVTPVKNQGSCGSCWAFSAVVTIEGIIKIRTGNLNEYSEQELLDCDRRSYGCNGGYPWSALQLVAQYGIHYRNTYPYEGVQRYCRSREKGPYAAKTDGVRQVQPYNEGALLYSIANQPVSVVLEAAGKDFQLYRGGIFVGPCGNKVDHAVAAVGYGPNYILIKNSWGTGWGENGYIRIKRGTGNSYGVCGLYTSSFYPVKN

[5] = Primary qHTS for small molecule stabilizers of the endoplasmic reticulum resident proteome: Secreted ER Calcium Modulated Protein (SERCaMP) assay (AID 1508630)
Method in brief: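 GLuc-SERCaMP-expressing SH-SY5Y cells, pretreated 16 h with compound, are challenged with thapsigargin to empty ER calcium stores; after 4 h, coelenterazine is added directly to the medium and luminescence is imaged.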

Measured: Potency

Fc1ccc(CN(C2=NCCN2)c2c(Cl)cccc2Cl)cc1
not listed: [5]
inactive: all other assays above

N[C@@H](Cc1ccc(F)cc1)C(=O)O
not listed: [3]
inactive: all other assays above

CC1C(=O)N(C)C(=O)c2nc[nH]c21 (centres undefined)
not listed: [5]
inactive: all other assays above

Clc1nccc2c1ccc1ccccc12
not listed: [5]
inactive: all other assays above

O=C(O)CCC/C=C\C[C@@H]1[C@@H](/C=C/[C@H](O)C2Cc3ccccc3C2)[C@@H](F)C[C@@H]1O
not listed: [5]
inactive: all other assays above

CCOC(=O)C12CC1/C(=N/O)c1ccccc1O2 (centres undefined)
not listed: [5]
inactive: all other assays above

OCC1NCC(O)C(O)C1O (centres undefined)
not listed: [5]
inactive: all other assays above

NCC(O)c1ccc(O)c(O)c1 (centres undefined)
inactive: [1] | [2] | [5]

O=C(O)Cc1ccc(O)c(O)c1
inactive: [1] | [2] | [5]

N#Cc1cc2nc(O)c(O)nc2cc1[N+](=O)[O-]
inactive: [1] | [2] | [5]

Cn1c(=O)c2[nH]c(-c3ccc(S(=O)(=O)O)cc3)nc2n(C)c1=O
inactive: [1] | [2] | [5]
active: [4] 25.1 µM

Cc1cccc(C(=O)NCN2CCN(c3ccccc3C#N)CC2)c1
not listed: [5]
inactive: all other assays above

Nc1nc2[nH]c(=O)cnc2c(=O)[nH]1
not listed: [5]
inactive: all other assays above

Cc1cccc(C2CN(C)CCc3c2cc(O)c(O)c3Cl)c1 (centres undefined)
not listed: [5]
inactive: all other assays above

CCCCS(=N)(=O)CC[C@H](N)C(=O)O (some centres undefined)
not listed: [5]
inactive: all other assays above

Nc1nc2c(nc(Br)n2C2OC3COP(=O)(O)O[C@@H]3C2O)c(=O)[nH]1 (some centres undefined)
not listed: [5]
inactive: all other assays above

O=C(N[C@@H](Cc1ccccc1)C(=O)CCl)OCc1ccccc1
active: [2] 1 µM | [4] 15.8 µM
inactive: [1] | [5]

CNCCNS(=O)(=O)c1cccc2cnccc12
not listed: [3]
inactive: all other assays above
